# Most compounds without a hit are left out; they make up all but 8.9% or so of the library.
# KB-3-1 cytotox = qHTS assay for MDR1-selective chemotherapeutics: Primary screen using the parental adenocarcinoma cell KB-3-1. KB-3-1 viability, CellTiter-Glo ATP luminescence, 72 h. Potency, µM (series often up to 46.1 µM), actives largely listed as cytotoxic. actives 1.4% (n = 400,000); note: potency is the fitted concentration of half-maximal effect; % is set by controls: 0 for no effect and ±100 for the full control effect; nearly all actives have a fitted effect of over 60% in size
#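 Multi-concentration cytotoxicity screen in KB-3-1 cells grown in DMEM lacking phenol red with 10% FBS. After 72 h at 37 °C with compound, ATP-dependent luminescence was recorded.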
# D3 ag = qHTS of D3 Dopamine Receptor Agonist: qHTS; actives 0.58% (n = 410,000); AID 652048, 2013; D3R DiscoveRx beta-arrestin cells, luminescence, 90 min; max activation, %; D(3) dopamine receptor (Homo sapiens), P35462; in the data active = max activation above about 30%; note: 0% is about no effect
# Target sequence (P35462 whole entry, looked up): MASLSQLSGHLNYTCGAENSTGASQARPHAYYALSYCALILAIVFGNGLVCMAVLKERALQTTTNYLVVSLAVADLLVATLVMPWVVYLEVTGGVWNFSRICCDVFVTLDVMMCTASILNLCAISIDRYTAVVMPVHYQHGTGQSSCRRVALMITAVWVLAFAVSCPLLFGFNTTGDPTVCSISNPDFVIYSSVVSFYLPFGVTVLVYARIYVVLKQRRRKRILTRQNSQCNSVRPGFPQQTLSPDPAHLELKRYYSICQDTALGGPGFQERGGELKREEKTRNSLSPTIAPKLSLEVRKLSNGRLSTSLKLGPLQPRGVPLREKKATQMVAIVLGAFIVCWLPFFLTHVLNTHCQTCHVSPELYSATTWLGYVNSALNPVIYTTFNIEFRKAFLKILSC
#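 Agonist-mode cell screen: cells plated at 1500/well and incubated overnight at 37 °C, then exposed to library compounds for 90 min at 37 °C. Detection reagent was added for 30–60 min at room temperature, and luminescence was read.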
# MCF10A rereplic = A quantitative high throughput screen for small molecules that induce DNA re-replication in MCF 10a normal breast cells; MCF 10A DNA re-replication, Hoechst nuclear intensity, 48 h; Potency, µM (top dose mostly 46.1 µM), without a hit: top-dose activity, positive = re-replication, actives largely listed as activators; actives 2.9% (n = 350,000); AID 624296, 2012; note: potency is the fitted concentration of half-maximal effect; % of control where 0% means no effect; nearly all actives have a fitted effect of over 50% in size
# KB-V1 MDR tox = qHTS assay for MDR1-selective chemotherapeutics: Primary screen using the drug-selected MDR subline cells KB-V1. KB-V1 MDR cells viability, CellTiter-Glo, 72 h. Potency, µM (series often up to 46.1 µM), hits mostly cytotoxic. actives 3.4% (n = 400,000). AID 1347076, 2019; note: potency is the fitted concentration of half-maximal effect; % is set by controls: 0 for no effect and ±100 for the full control effect; nearly all actives have a fitted effect of over 60% in size
#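 qHTS viability screen in drug-selected KB-V1 MDR cells: 72 h compound treatment at 37 degrees C, ATP luminescence end point.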
# D3 antag = qHTS of D3 Dopamine Receptor Antagonist: qHTS. D(3) dopamine receptor (Homo sapiens), P35462. D3R cells, DiscoveRx beta-arrestin luminescence, antagonist mode; active compounds read low. max response, negative = inhibition, %. actives 2.5% (n = 360,000). AID 652054, 2013; in the data active = max response below about -50%; inconclusive = no clear call, values can overlap the other calls; note: % is set by controls: 0 for no effect and ±100 for the full control effect
#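 Cells plated overnight at 1500 cells/well, then exposed to library compounds with dopamine controls for 90 minutes at 37 degrees C. DiscoveRx reagent added for 30–60 minutes at room temperature; luminescence read, quantitative HTS format.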
# SW480 rerep = A quantitative high throughput screen for small molecules that induce DNA re-replication in SW480 colon adenocarcinoma cells. Potency, µM (top dose mostly 46.1 µM), for inactives: top-dose re-replication activation, usual class: activators. AID 624297, 2012. SW480 DNA re-replication, Hoechst DNA content imaging, 48 h. actives 1.8% (n = 340,000); note: potency is the fitted concentration of half-maximal effect; % of control where 0% means no effect; nearly all actives have a fitted effect of over 55% in size
#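 DNA re-replication was detected as more nuclei of elevated Hoechst intensity after 48 hr exposure to compound (23 nL pinned per well of 250 cells).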
# Starred values were filed as active, the others as inactive; i = inactive; ? = inconclusive; . = no result given. Unless noted, calls come from the whole dose curve; as a rule, active = well fitted curve in the direction sought with a large enough effect; inconclusive = small, poorly fitted or top-dose-only effect, or another doubt; inactive = no such curve, though single readings can be large; an effect the other way counts as inactive or inconclusive.
SMILES,KB-3-1 cytotox,D3 ag,MCF10A rereplic,KB-V1 MDR tox,D3 antag,SW480 rerep
Cc1[nH]c2ccccc2c1C(=O)C(=O)Nc1ccc2c(c1)OCCO2,i,-12,1%,i,-19,4%
Cc1ccc2oc(=O)c3cc(C(=O)NCCCN4CCc5ccccc5C4)sc3c2c1,i,-13,0%,i,-55*,4%
Cc1ccc(C(=O)n2c3ccccc3c3ccccc32)cc1,10µM*,-5,?,8.2µM*,-20,21µM*
Cc1ccc(-n2ncc3c(N4CCCCCC4)ncnc32)cc1,i,7,.,i,.,.
O=C(Nc1ccc2c(c1)OCCO2)C(=O)c1c[nH]c2ccccc12,3.7µM*,-13,9.2µM*,i,-25,4.6µM*
COc1ccc(N2CCN(CC(=O)Nc3sccc3C#N)CC2)cc1,i,3,?,16µM*,5,9%
CC(C)NC(=O)N(C)C[C@@H]1OCc2cn(nn2)CCCC(=O)N([C@H](C)CO)C[C@H]1C,i,0,.,?,8,.
Cc1cc2oc(=O)cc(CN3CCCCC3)c2cc1C(C)C,i,0,-17%,?,-78*,1%
COc1ccc2nc(-c3ccccc3)[nH]c(=O)c2c1,i,-13,-1%,i,-16,-6%
CCCc1nnc(NC(=O)CCC(=O)N2CCN(CCOc3ccc(C)cc3)CC2)s1,i,70*,7%,?,-17,4%
O=c1cc(COc2ccccc2Cl)nc2scc(-c3ccccc3)n12,i,5,.,i,.,.
Nc1nc(SCc2ccc(Cl)cc2Cl)nc2nc3c(cc12)CCCC3,?,-9,?,?,-57*,?
O=C(Nc1cccc(NC(=O)c2cccs2)c1)c1ccco1,i,-2,10%,15µM*,-17,-9%
CCc1cccc2c(C(=O)CN3C(=O)NC4(CCc5ccccc54)C3=O)c[nH]c12 (centres undefined),?,-1,15µM*,?,-12,?
CC1(C(=O)NS(=O)(=O)c2cccc(C#N)c2)CCN1C(=O)CC1CCCCC1 (centres undefined),i,7,.,i,43,.
COc1ccccc1-c1ccnc2c(-c3ccc(Br)cc3)c(C)nn12,i,1,.,i,.,.
CC(C)Nc1ccc(-c2nc(-c3ccccn3)no2)cc1[N+](=O)[O-],i,0,.,i,.,.
O=C(CN1CCN(S(=O)(=O)c2ccc(Cl)cc2)CC1)NC(=O)NC1CCCCC1,?,1,5%,2.3µM*,16,1%
CN(C)c1ccc(/C=C/c2cc(N(C)C)nc3ccccc23)cc1,0.58µM*,.,.,1.8µM*,.,.
CC(C)(C)c1ccc(C(=O)NNc2ncnc3c2cnn3-c2ccccc2)cc1,i,-21,.,i,.,.
CCOC(=O)Cn1cc(/C=C/[N+](=O)[O-])c2ccccc21,i,0,?,?,-15,21µM*

# Source: PubChem BioAssay
